Laboratory results as given in the supplement of paper PMC13380429.
Where a name gives a salt, the structure may show the parent alone.

Columns and labels:
[1] = system: Vero E6 infected with SARS-CoV-2; assay: morphology score (similarity to uninfected cells); higher = more like uninfected cells; conditions: 24 h
[2] = system: Vero E6 infected with SARS-CoV-2; assay: SARS-CoV-2 infection rate relative to infected DMSO; higher = more infection, active = 60 or less; conditions: 24 h

Row | Compound | morphology score [1] | SARS-CoV-2 infection rate [2]
1 | C[C@@H](NCCCc1cccc(C(F)(F)F)c1)c1cccc2ccccc12 [cinacalcet] (10 µM) | 0.845 | 20% (active)
2 | CC(=O)[C@H]1CC[C@H]2[C@@H]3C[C@H](C)C4=CC(=O)CC[C@]4(C)[C@H]3[C@@H](O)C[C@]12C [medrysone] (10 µM) | 0.0629 | 106% (inactive)
3 | Cc1cccc(NC(=O)N[C@@H]2N=C(c3ccccc3)c3ccccc3N(C)C2=O)c1 (10 µM) | 0.0212 | 106% (inactive)
4 | O=C(OCCOCCO)c1ccccc1Nc1cccc(C(F)(F)F)c1 [etofenamate] (10 µM) | -0.0601 | 112% (inactive)
5 | CC(=O)[C@H]1CC[C@H]2[C@@H]3CCC4=CC(=O)CC[C@]4(C)[C@H]3CC[C@]12C [progesterone] (10 µM) | 0.206 | 96% (inactive)
6 | OC[C@@H](O)[C@H]1O[C@@H]2O[C@H](C(Cl)(Cl)Cl)O[C@@H]2[C@H]1O [chloralose] (10 µM) | 0.162 | 103% (inactive)
7 | Cc1ccc2c(Cl)cc(Cl)c(O)c2n1 [chlorquinaldol] (10 µM) | 0.0549 | 99% (inactive)
8 | Cc1ccc2cc(-c3c(C)ccc(C(=O)c4c(-c5ccccc5)n(C)n(-c5ccccc5)c4=O)c3N)ccc2n1 (10 µM) | 0.0631 | 76% (inactive)
9 | CCOc1cc([C@@H](CS(C)(=O)=O)N2C(=O)c3cccc(NC(C)=O)c3C2=O)ccc1OC [apremilast] (10 µM) | 0.345 | 89% (inactive)
10 | CC(C)(O)C(=O)N1CCN(c2ccc(C(F)(F)F)c(C3=C(c4c[nH]c5ccccc45)C(=O)NC3=O)c2)CC1 (0.833333 µM) | -0.201 | 108% (inactive)
11 | C[N+](C)(C)CCOP(=O)(O)OC[C@H](O)CO [choline-alfoscerate] (10 µM) | 0.0475 | 114% (inactive)
12 | Cc1nccn1CC1CCc2c(c3ccccc3n2C)C1=O (stereo not drawn) [ondansetron] (10 µM) | 0.253 | 90% (inactive)
13 | O=C(O)C[C@H]1CC[C@H](c2ccc(-c3ccc(Nc4ccc(C(F)(F)F)nc4)cn3)cc2)CC1 (10 µM) | 0.27 | 73.5% (inactive)
14 | NCCc1c[nH]cn1 [histamine] (10 µM) | -0.112 | 114% (inactive)
15 | CNCCC(Oc1ccc(C(F)(F)F)cc1)c1ccccc1 (stereo not drawn) [fluoxetine] (10 µM) | 0.539 | 66% (inactive)
16 | Cc1ccc(=O)n(-c2ccc(O)cc2)c1 (10 µM) | -0.0543 | 94.5% (inactive)
17 | Cn1nnc2c(C(N)=O)ncn2c1=O [temozolomide] (10 µM) | -0.0949 | 114% (inactive)
18 | FC(F)(F)c1ccc(/C=C/c2nc(COc3ccc(CCCCn4ccnn4)cc3)co2)cc1 [mubritinib] (10 µM) | -0.0917 | 96% (inactive)
19 | CCCCCCCCCCCCCCCc1cccc(OCC(=O)NCCO)c1 (10 µM) | -0.00804 | 106% (inactive)
20 | COC(=O)C1=C(C)N(C)C(C)=C(C(=O)OC)C1c1ccc(C(F)(F)F)cc1 (10 µM) | -0.13 | 114% (inactive)

Row | Compound | morphology score [1] | SARS-CoV-2 infection rate [2]
21 | C[C@]1(c2nc3c(C(N)=O)cccc3[nH]2)CCCN1 [veliparib] (10 µM) | 0.206 | 109% (inactive)
22 | CC1(C)CC[C@]2(C(=O)O)CC[C@]3(C)C(=CC[C@@H]4[C@@]5(C)CC[C@H](O)C(C)(C)[C@@H]5CC[C@]43C)[C@@H]2C1 [oleanolic-acid] (10 µM) | 0.0528 | 110% (inactive)
23 | C#C[C@]1(O)CC[C@H]2[C@@H]3CCc4cc(OC5CCCC5)ccc4[C@H]3CC[C@@]21C [quinestrol] (10 µM) | -0.0318 | 102% (inactive)
24 | COc1cc(/C=C/C(=O)N2CCN(CC(=O)N3CCCC3)CC2)cc(OC)c1OC [cinepazide] (10 µM) | -0.015 | 108% (inactive)
25 | C[C@H](C[C@H](N)C(=O)O)C(=O)O (10 µM) | 0.0497 | 108% (inactive)
26 | CC1=C(C(=O)O)N2C(=O)[C@@H](NC(=O)[C@H](N)C3=CCC=CC3)[C@H]2SC1 [cephradine] (10 µM) | 0.0689 | 106% (inactive)
27 | CCCCCCCCOc1ccccc1C(=O)Nc1ccc(C(=O)OCC[N+](C)(CC)CC)cc1 [otilonium] (10 µM) | 0.299 | 101% (inactive)
28 | c1ccc2c(CCNc3ccc(Nc4ccncc4)cc3)c[nH]c2c1 [serdemetan] (10 µM) | 0.933 | 37.5% (active)
29 | Nc1nc(NC2CC2)cc(-c2cccc(Cl)c2Cl)n1 (10 µM) | 0.121 | 97% (inactive)
30 | CC[C@H](NC(=O)c1c(C)c(-c2ccccc2)nc2ccccc12)c1ccccc1 (10 µM) | 0.0423 | 101% (inactive)
31 | C[N+]1(C)CCC(OC(=O)C(O)(c2ccccc2)C2CCCC2)C1 (stereo not drawn) [glycopyrrolate] (10 µM) | 0.122 | 107% (inactive)
32 | O=C1C(Cl)=C(NCCN2CCOCC2)C(=O)c2ncccc21 (0.833333 µM) | 0.143 | 94% (inactive)
33 | COc1cc(C[C@@H]2NCCc3cc(O)c(O)cc32)cc(OC)c1OC [trimethoquinol] (10 µM) | 0.0323 | 99.5% (inactive)
34 | COc1ccc(C2(CNC(=O)c3ccc(NC(=O)c4ccco4)cc3)CCOCC2)cc1 (0.833333 µM) | 0.269 | 93% (inactive)
35 | CC[C@H](CC#N)OC(=O)N[C@@H](C)c1cccc(NC(=O)Nc2ccc(-c3cnco3)c(OC)c2)c1 (10 µM) | -0.000547 | 97% (inactive)
36 | Cc1cc2nc3c(=O)[nH]c(=O)nc-3n(C[C@H](O)[C@H](O)[C@H](O)CO)c2cc1C [riboflavin] (10 µM) | 0.208 | 102% (inactive)
37 | CN(C)CCOc1ccc(/C(=C(/CCCl)c2ccccc2)c2ccccc2)cc1 [Toremifene citrate] (10 µM) | 0.422 | 77% (inactive)
38 | CCc1c(-c2ccccc2)c(-c2ccccc2)nn1-c1ccccc1-c1cccc(OCC(=O)O)c1 (10 µM) | 0.0748 | 96.5% (inactive)
39 | O[C@@H](CN1CCNCC1)Cn1c2ccc(Br)cc2c2cc(Br)ccc21 [BAX-channel-blocker] (0.833333 µM) | 0.121 | 104% (inactive)
40 | Cc1c(O)c(=O)n(-c2ccccc2)n1C [4-hydroxy-phenazone] (10 µM) | -0.0731 | 116% (inactive)

Row | Compound | morphology score [1] | SARS-CoV-2 infection rate [2]
41 | C[C@@]12CC[C@@H]3[C@@](CC[C@H]4[C@@]3(C)CCC[C@@]4(C)C(=O)O)(CC1=O)C2 [isosteviol] (10 µM) | 0.144 | 100% (inactive)
42 | c1cc(-c2sc(-c3ccncc3)c(-c3ccncc3)c2-c2ccncc2)ccn1 (10 µM) | 0.0438 | 93% (inactive)
43 | Cc1ccc(S(=O)(=O)OCC(=O)Nc2ccc(C(=O)O)c(O)c2)cc1 [STAT3-inhibitor-VI] (10 µM) | 0.0369 | 110% (inactive)
44 | Cc1c(Cn2c(C)nc3c(C(=O)O)cc(N4CCOCC4)cc32)cccc1C(F)(F)F (0.833333 µM) | -0.135 | 118% (inactive)
45 | C[C@H](CSC(=O)c1ccccc1)C(=O)N1C[C@@H](Sc2ccccc2)C[C@H]1C(=O)O [zofenopril-calcium] (10 µM) | 0.0896 | 104% (inactive)
46 | COc1cc2c(cc1OC)CN(C(=O)[C@@H](NCc1ccncc1)C(C)(C)C)CC2 (10 µM) | -0.115 | 105% (inactive)
47 | CC1(C)Cc2c(-c3ccccc3)c(-c3ccc(Cl)cc3)c(CC(=O)O)n2C1 [licofelone] (10 µM) | 0.31 | 105% (inactive)
48 | CCOc1ccc(Cc2cc([C@@H]3O[C@H](SC)[C@@H](O)[C@H](O)[C@H]3O)ccc2Cl)cc1 [sotagliflozin] (10 µM) | -0.0387 | 114% (inactive)
49 | CO[C@H]1C[C@H](O[C@H]2[C@H](C)O[C@@H](O[C@@H]3/C(C)=C/C[C@@H]4C[C@@H](C[C@]5(C=C[C@H](C)[C@@H](C6CCCCC6)O5)O4)OC(=O)[C@@H]4C=C(C)[C@@H](O)[C@H]5OC/C(=C\C=C\[C@@H]3C)[C@]54O)C[C@@H]2OC)O[C@@H](C)[C@@H]1O [doramectin] (0.833333 µM) | 0.0705 | 104% (inactive)
50 | COc1ccc(CCN(C)CCc2ccc(OC)c(OC)c2)cc1OC (10 µM) | 0.0297 | 103% (inactive)
51 | O=C1c2ccccc2C(=O)C1c1ccccc1 [phenindione] (10 µM) | -0.000221 | 106% (inactive)
52 | CNC(=O)CN(CCN(CCN(CC(=O)[O-])CC(=O)NC)CC(=O)[O-])CC(=O)[O-].[Gd+3] [gadodiamide] (10 µM) | -0.0219 | 103% (inactive)
53 | CNCc1ccc(C)c(NC(=O)c2ccc(Nc3nc(-c4ccccc4)c4ccccc4n3)cc2)c1 (0.833333 µM) | 0.213 | 98% (inactive)
54 | COc1ccc2c(c1)C(C(=O)N(Cc1ccc(N(C)C)cc1)c1ccc(C(C)C)cc1)CCC2 (stereo not drawn) (10 µM) | 0.106 | 85.5% (inactive)
55 | Cc1c(Cl)cccc1Nc1ccccc1C(=O)O [tolfenamic-acid] (10 µM) | 0.00971 | 110% (inactive)
56 | C[C@@H]1C/C=C/C=C/C=C/C=C/[C@H](O[C@@H]2O[C@H](C)[C@@H](O)[C@H](N)[C@@H]2O)C[C@@H]2O[C@](O)(C[C@@H](O)C[C@H]3O[C@@H]3/C=C/C(=O)O1)C[C@H](O)[C@H]2C(=O)O [natamycin] (10 µM) | 0.0781 | 108% (inactive)
57 | O/N=C/c1cc[n+](COC[n+]2ccc(/C=N/O)cc2)cc1 [obidoxime] (10 µM) | -0.0437 | 108% (inactive)
58 | C/C=C/C=C/C(=O)O [sorbic-acid] (10 µM) | -0.0925 | 101% (inactive)
59 | C[C@]12C=CC(=O)C=C1CC[C@@H]1[C@@H]2[C@@H](O)C[C@@]2(C)[C@H]1CC[C@]2(O)C(=O)COC(=O)CCC(=O)O [prednisolone-hemisuccinate] (10 µM) | 0.166 | 94% (inactive)
